{"source": "PubChem BioAssay (Tox21)", "note": "“And” between values parts separate entries of the source, which are not always exact repeats. Equal values may be shown once. Results filed as inconclusive are left out. The source made the active and inactive calls. The call rests on the fitted dose curve. On the % scale 0 is the no-effect control and ±100 the full control effect; potency means the concentration at half of the fitted maximal effect."}
{"test": "qHTS assay for small molecule agonists of the antioxidant response element (ARE) signaling pathway - cell viability counter screen (AID 743203); further: nearly all actives have a fitted effect of over 55% in size", "conditions": "ARE-bla HepG2 viability, CellTiter-Glo luminescence, 16 h; series mostly up to 73.3 µM; viability change, negative = cytotoxic: at the top concentration", "description": "National Center for Advancing Translational Sciences [NCATS]\nNIH Chemical Genomics Center [NCGC]\nU.S. Environmental Protection Agency [EPA]\nNational Institutes of Environmental Health Sciences [NIEHS]\nNational Toxicology Program [NTP]\nU.S. Food and Drug Administration [FDA]\nOxidative stress has been implicated in the pathogenesis of a variety of diseases ranging from cancer to neurodegeneration. The antioxidant response element (ARE) signaling pathway plays an important role in the amelioration of oxidative stress. The CellSensor ARE-bla HepG2 cell line (Invitrogen) can be used for analyzing the Nrf2/antioxidant response signaling pathway. Nrf2 (NF-E2-related factor 2) and Nrf1 are transcription factors that bind to AREs and activate these genes. The CellSensor ARE-bla Hep G2 cell line contains a beta-lactamase reporter gene under control of the Antioxidant Response Element (ARE) stably integrated into HepG2 cells. The activation of the report gene under culture conditions can be detected by fluorescence intensity. This cell line has been used to screen the Tox21 10K compound library to identify agonists that induce oxidative stress. The cytotoxicity of the Tox21 compound library against the ARE-bla cell line was tested in parallel by measuring the cell viability using CellTiter-Glo assay (Promega, Madison, WI) in the same wells.\nTox21 Assay Protocol Summary:\nARE-bla HepG2 cells were dispensed at 2,000 cells/5 ul/well in 1536-well white wall/solid bottom plates using a Multidrop Combi (ThermoFisher Scientific, Waltham, MA) dispenser. After the assay plates were incubated at 37C/5% CO2 for 5 hrs, 23 nL of compounds dissolved in DMSO, positive controls or DMSO only was transferred to the assay plate by a pintool work station (Kalypsys, San Diego, CA). The plates were incubated at 37C/5% CO2 for 16 hrs, followed by addition of 4 ul/well of CellTiter-Glo reagent into the assay plates using a Flying Reagent Dispenser (Aurora Discovery, San Diego, CA). After 30 min incubation at room temperature, the luminescence intensity in the assay plates was measured using a ViewLux (PerkinElmer, Shelton, CT) plate reader."}
{"smiles": "CCC(C)[O-].CCC(C)[O-].CCOC(=O)/C=C(/C)[O-].[Al+3]", "viability change, negative = cytotoxic": "20.2% (inactive)"}
{"smiles": "CCCC(=O)OCCc1ccccc1", "viability change, negative = cytotoxic": "9.9% (inactive)"}
{"smiles": "C#C[C@]1(OC(C)=O)CC[C@H]2[C@@H]3CCC4=C[C@@H](OC(C)=O)CC[C@@H]4[C@H]3CC[C@@]21C", "viability change, negative = cytotoxic": "11.5% (inactive)"}
{"smiles": "Cc1cc(-c2ccc(N=Nc3cc(S(=O)(=O)O)c4ccccc4c3N)c(C)c2)ccc1N=Nc1cc(S(=O)(=O)O)c2ccccc2c1N", "viability change, negative = cytotoxic": "-9.29% [at 94.8 µM] (inactive)"}
{"smiles": "Cc1cc(C)c(/C=C2\\C(=O)Nc3ccccc32)[nH]1", "viability change, negative = cytotoxic": "-7.23% (inactive)"}
{"smiles": "O=c1oc2cc(O)ccc2c2oc3cc(O)ccc3c12", "viability change, negative = cytotoxic": "2.76% (inactive)"}
{"smiles": "CC/C=C\\CCCCCO", "viability change, negative = cytotoxic": "6.6% (inactive)"}
{"smiles": "O=C(c1ccc(O)c(O)c1)c1ccc(O)cc1O", "viability change, negative = cytotoxic": "-2.42% (inactive)"}
{"smiles": "CCOC(=O)NNc1ccc(N(CC)CC(C)O)nn1", "note": "(stereo not given)", "viability change, negative = cytotoxic": "9.57% (inactive)"}
{"smiles": "COc1cc(C)ccc1O", "viability change, negative = cytotoxic": "-16.4% (inactive)"}
{"smiles": "COC(C)=O", "viability change, negative = cytotoxic": "-3.7% [at 94.8 µM] (inactive)"}
{"smiles": "O=C(O)O", "viability change, negative = cytotoxic": "6.5% [at 8.36 µM] (inactive)"}
{"smiles": "CCC(=O)OC(=O)CC", "viability change, negative = cytotoxic": "1.62% (inactive)"}
{"smiles": "Nc1cc(Cl)c(O)c(Cl)c1", "viability change, negative = cytotoxic": "8.31% (inactive)"}
{"smiles": "OC[C@@H](O)[C@@H](O)CO", "viability change, negative = cytotoxic": "3.65% (inactive)"}
{"smiles": "Cc1c2ccccc2c(C)c2c1ccc1ccccc12", "Potency": "24.3 µM (active)"}
{"smiles": "Cc1cc(-n2nc3ccc(Cl)cc3n2)c(O)c(C(C)(C)C)c1", "viability change, negative = cytotoxic": "1.07% (inactive)"}
{"smiles": "OC1CCCc2ccccc21", "note": "(stereo not given)", "viability change, negative = cytotoxic": "5.59% [at 94.8 µM] (inactive)"}
{"smiles": "CC1=CCC(=C(C)C)CC1", "viability change, negative = cytotoxic": "11.8% (inactive)"}
{"smiles": "O=C(O)c1ccc2cc(C(=O)O)ccc2c1", "viability change, negative = cytotoxic": "1.62% [at 94.8 µM] (inactive)"}
{"smiles": "CC1(C)CC(O)CC(C)(C)N1", "viability change, negative = cytotoxic": "6.9% [at 94.8 µM] (inactive)"}
{"smiles": "CC(=O)[C@H]1CC[C@H]2[C@@H]3CCC4=CC(=O)CC[C@]4(C)[C@H]3CC[C@]12C", "viability change, negative = cytotoxic": "-0.0999% (inactive)"}
{"smiles": "C[Si](Cl)(c1ccccc1)c1ccccc1", "viability change, negative = cytotoxic": "-15.2% (inactive)"}
{"smiles": "Nc1ccc(Oc2ccc(Cl)cc2)cc1", "viability change, negative = cytotoxic": "-10% (inactive)"}
{"smiles": "Cc1c(C)c2c(c(C)c1OC(=O)c1cccnc1)CC[C@@](C)(CCC[C@H](C)CCC[C@H](C)CCCC(C)C)O2", "viability change, negative = cytotoxic": "18.2% (inactive)"}
{"smiles": "C#C[C@]1(OC(C)=O)CC[C@H]2[C@@H]3CCC4=C/C(=N/O)CC[C@@H]4[C@H]3CC[C@@]21CC", "Potency": "29.8 µM (active)"}
{"smiles": "CCO[C@@H]1O[C@H](C(COCc2ccccc2)OCc2ccccc2)[C@H](OCc2ccccc2)[C@H]1O", "note": "(stereo not given in full)", "viability change, negative = cytotoxic": "0.469% (inactive)"}
{"smiles": "COc1ccc(NC(=O)CC(C)=O)cc1", "viability change, negative = cytotoxic": "11.3% (inactive)"}
{"smiles": "Cc1ccc(O)c(N)c1", "viability change, negative = cytotoxic": "-17.7% (inactive)"}
{"smiles": "CC(=O)OCC=C(C)C", "viability change, negative = cytotoxic": "-12.3% (inactive)"}
{"smiles": "CCCCCCCCCCOC(=O)c1ccccc1C(=O)OCCCCCCCC", "viability change, negative = cytotoxic": "7.57% (inactive)"}
{"smiles": "Cc1cc(C(C)(C)C)cc(C)c1CC1=NCCN1", "viability change, negative = cytotoxic": "-2.68% (inactive)"}
{"smiles": "COc1cccc2c1C(=O)c1c(O)c3c(c(O)c1C2=O)C[C@@](O)(C(C)=O)C[C@@H]3O[C@H]1C[C@H](N)[C@H](O)[C@H](C)O1", "Potency": "8.69 µM (active) and 13.3 µM (active)"}
{"smiles": "COc1ccc2cc1Oc1ccc(cc1)C[C@H]1c3c(cc4c(c3Oc3cc5c(cc3OC)CCN(C)[C@@H]5C2)OCO4)CCN1C", "Potency": "29.8 µM (active)"}
{"smiles": "O=C(O)CN(CCN(CC(=O)O)CC(=O)O)CC(=O)O", "viability change, negative = cytotoxic": "-5.36% [at 3.74 µM] (inactive)"}
{"smiles": "NC[C@H]1O[C@H](O[C@H]2[C@H](O[C@@H]3O[C@H](CO)[C@@H](O)[C@H]3O)C(O)[C@H](N)C[C@@H]2N)[C@H](N)[C@@H](O)[C@@H]1O", "note": "(stereo not given in full)", "viability change, negative = cytotoxic": "-15.3% [at 8.36 µM] (inactive)"}
{"smiles": "O=[N+]([O-])c1cccc(C(F)(F)F)c1", "viability change, negative = cytotoxic": "1.82% [at 94.8 µM] (inactive)"}
{"smiles": "OC[C@H]1O[C@H](O[C@H]2O[C@H](CO)[C@@H](O)[C@H](O)[C@H]2O)[C@H](O)[C@@H](O)[C@@H]1O", "viability change, negative = cytotoxic": "0.0771% [at 94.8 µM] (inactive)"}
{"smiles": "O=S(=O)(O)c1ccc(Nc2nc(Nc3ccc(/C=C/c4ccc(Nc5nc(Nc6ccc(S(=O)(=O)O)cc6)nc(N(CCO)CCO)n5)cc4S(=O)(=O)O)c(S(=O)(=O)O)c3)nc(N(CCO)CCO)n2)cc1", "viability change, negative = cytotoxic": "-8.38% (inactive)"}
{"smiles": "S=c1nccc[nH]1", "viability change, negative = cytotoxic": "-0.271% (inactive)"}
